An excerpt weighted towards active compounds, which were near 12% of everything screened.
Sfp inh: qHTS Assay for Inhibitors of Bacillus subtilis Sfp phosphopantetheinyl transferase (PPTase); 3.5% of 310,000 active; Potency, µM, actives largely listed as inhibitors; 4'-phosphopantetheinyl transferase ffp (Bacillus subtilis), Q9F4F7; Biochemical Sfp PPTase activity, qHTS;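 further: the enzyme is Sfp with the accession as filed and its product quenches rhodamine fluorescence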
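After 15 min at room temperature with compound, 15 nM Sfp received 5 uM rhodamine-CoA plus 12.5 uM BHQ-2-ybbR (50 mM Hepes pH 7.6, 10 mM MgCl2). Rate came from the fluorescence difference over 30 min, ex 525/em 598 nm.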
PLK1 PBD inh: qHTS for Inhibitors of PLK1-PDB (polo-like kinase 1 - polo-box domain): Primary Screen | Potency, µM, usual class: inhibitors | 2.8% of 360,000 active | Serine/threonine-protein kinase PLK1 (Homo sapiens), P53350 | AID 720504, 2013 | Plk1 PBD binding of FITC phosphopeptide, fluorescence polarization; further: series mostly up to about 57 µM; nearly all actives have a fitted effect of over 65% in size
G9a inh: qHTS Assay for Inhibitors of Histone Lysine Methyltransferase G9a. Histone-lysine N-methyltransferase EHMT2 (Homo sapiens), Q96KQ7. 8.8% of 350,000 active. Potency, µM (highest dose often 102 µM), most hits filed as inhibitors. AID 504332, 2011. G9a H3K9 monomethylation, AlphaScreen, 2 h; further: nearly all actives have a fitted effect of over 75% in size
Target sequence (Q96KQ7 913-1193 limits assumed): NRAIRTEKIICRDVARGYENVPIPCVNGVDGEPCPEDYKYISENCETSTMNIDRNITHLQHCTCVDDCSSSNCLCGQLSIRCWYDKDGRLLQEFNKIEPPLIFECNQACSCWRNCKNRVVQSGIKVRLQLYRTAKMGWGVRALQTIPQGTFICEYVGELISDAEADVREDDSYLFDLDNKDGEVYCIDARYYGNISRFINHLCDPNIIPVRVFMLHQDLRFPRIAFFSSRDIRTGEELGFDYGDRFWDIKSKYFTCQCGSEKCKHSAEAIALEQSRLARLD
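G9a (20 nM) preincubated 15 min RT with compounds, then 500 nM biotinylated H3K9 peptide and 20 uM SAM added; 2 h RT reaction. Monomethyl-H3K9 product detected by AlphaScreen with anti-H3K9me1 antibody, streptavidin donor and anti-rabbit IgG acceptor beads.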
BAZ2B inh: qHTS Assay for Inhibitors of BAZ2B. AlphaScreen BAZ2B-H3K14Ac peptide displacement. 4.4% of 360,000 active. AID 504333, 2011. Bromodomain adjacent to zinc finger domain protein 2B (Homo sapiens), Q9UIF8. Potency, µM (series often up to 114 µM), most hits filed as inhibitors; further: nearly all actives have a fitted effect of over 60% in size
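AlphaScreen luminescence quantifies BAZ2B engagement of H3K14Ac peptide; the protein and biotinylated peptide are both at 50 nM final, buffer PBS pH 7.4 with 0.01% Tween-20, all steps at room temperature.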
JMJD2A Tudor inh: qHTS Assay for Inhibitors of JMJD2A-Tudor Domain | AlphaScreen JMJD2A-Tudor / H3K4me3 peptide binding | Lysine-specific demethylase 4A (Homo sapiens), O75164 | 4.4% of 390,000 active | Potency, µM (titrated, usually from 114 µM), hits mostly inhibitors; further: nearly all actives have a fitted effect of over 50% in size
HP1b chromo inh: HTS for Inhibitors of HP1-beta Chromodomain Interactions with Methylated Histone Tails; Chromobox protein homolog 1 (Homo sapiens), P83916; AlphaScreen HP1-beta / biotin-H3K9me3 peptide binding; Potency, µM (doses to about 114 µM), hits mostly inhibitors; 0.56% of 390,000 active; AID 540317, 2011; further: nearly all actives have a fitted effect of over 70% in size
Target sequence (P83916 whole entry, looked up): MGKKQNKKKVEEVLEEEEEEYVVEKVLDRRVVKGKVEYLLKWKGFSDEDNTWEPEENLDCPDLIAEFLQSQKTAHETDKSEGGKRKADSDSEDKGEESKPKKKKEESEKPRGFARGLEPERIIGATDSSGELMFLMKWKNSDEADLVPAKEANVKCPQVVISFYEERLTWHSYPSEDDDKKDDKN
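HP1-beta protein (50 nM final) preincubated 30 min at room temperature with biotinylated H3(1-18)K9me3 peptide (50 nM) in PBS pH 7.4, 0.01% Tween-20, then compound added for 30 min. AlphaScreen streptavidin donor/nickel chelate acceptor beads (10 ug/mL final), 30 min dark, luminescence read.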
A number is an active result; n = inactive; u = inconclusive; x = not tested or not shown; ! = a repeat was not active; [ ] = another dose, or the depositor's remark. The call rests on the fitted dose curve; in most records, active means well fitted curve in the direction sought with a large enough effect; inconclusive means small, poorly fitted or top-dose-only effect, or another doubt; inactive means no such curve, though single readings can be large; an effect the other way counts as inactive or inconclusive.

SMILES | Sfp inh | PLK1 PBD inh | G9a inh | BAZ2B inh | JMJD2A Tudor inh | HP1b chromo inh
CCN(c1ccccc1)S(=O)(=O)c1ccc(OC)c(NC(=O)C2CCC2)c1 | x | n | x | x | n | n
O=[N+]([O-])c1ccc(NC(=S)N/C(=N/CS(=O)(=O)c2ccccc2)c2ccccc2)cc1 | n | 19µM | 11µM | u | n | n
CN1CCSc2ccc(C(=O)NCc3ccccc3)cc21 | n | n | 40µM | u | n | n
O=C(CCNC(=O)c1ccccc1)Nc1ccc(S(=O)(=O)Nc2ncccn2)cc1 | x | n | x | x | n | n
O=c1c2ccccc2nc2n1CCC2 | u | n | n[0.501 µM] | 14.1µM | 14.1µM | n
c1cc(-c2ccc(N3CCOCC3)cc2)n2ccnc2c1 | x | n | x | x | x | x
COCCCN1C(=O)/C(=C\c2cccs2)C(C(=O)OC)=C1C | n | n | u | u | n | n
COc1ccc(Cl)cc1-c1cc(C(=O)NCc2ccc(C(F)(F)F)cc2)[nH]n1 | x | n | x | x | x | x
Cc1csc(SCC(=O)Nc2cc(S(=O)(=O)N3CCOCC3)ccc2N2CCOCC2)n1 | n | n | n[12.7 µM] | n | n | n
COc1ccccc1NCc1ccc([N+](=O)[O-])s1 | n | n | 7.9µM | 50µM | u | u
Cc1ccc(CNC(=O)c2ccc(CN3CC(=O)N4CCCCC4C3=O)cc2)cc1 (stereo unspecified) | x | x | n | n | n | n
CCOc1ccccc1C(=O)NCC(=O)N1CCN(Cc2ccc3c(c2)OCO3)CC1 | x | n | n[12.7 µM] | n | n | n
CCc1nc(SCC(=O)NNC(=O)C(C)C)c2ccccc2n1 | n | n | n | n | n | n
CCC(=O)n1nc(-c2ccco2)nc1N | n | n | 45µM | n | n | n
O=C1c2ccccc2NC(c2ccc(-c3cccs3)o2)N1O (stereo unspecified) | x | x | n[0.501 µM] | u | n | n
Cc1ccc(-c2csc(-c3ccncc3)n2)cc1 | n | n | n | n | n | n
O=C1CCC[C@H]2c3[nH]c4ccccc4c3CCN12 | x | n | x | x | n | n
Cc1ccc(NC(=O)C2C3C=CC(O3)C2C(=O)O)c(C)c1 (stereo unspecified) | n | n | 40µM | n | n | n
CCCCNC(=S)NCCCc1cnc[nH]1 | x | x | x | x | n | x
CC(NC(=O)COC(=O)CCc1nc2ccccc2c(=O)[nH]1)c1ccccc1 (stereo unspecified) | n | n | u | n | n | n
C=CCn1c(SCC(=O)NC2CC2)nc2sc(CC)cc2c1=O | n | 27µM | n | n | u | n
CC(C(=O)Nc1sc2c(c1C#N)CCCCC2)N1C(=O)c2ccccc2C1=O (stereo unspecified) | u | n | 3.2µM | u | n | n
Cc1ccc(/C=C2/C(=N)N3N=C(CC(=O)N4CCCC4)SC3=NC2=O)o1 | n | n | 32µM | n | n | n
COc1cc(/C=c2/sc3nc(-c4ccccc4)c(-c4ccccc4)n3c2=O)cc(OC)c1OC | n | n | u | n | n | n
COc1ccc(/C=N/NC(=O)COc2ccc3ccccc3c2)c(C(=O)O)c1OC | n | 26.7µM | n | n | 50.1µM | n
SMILES | Sfp inh | PLK1 PBD inh | G9a inh | BAZ2B inh | JMJD2A Tudor inh | HP1b chromo inh
Cc1ccc(C)c(OCCOCCN2CCOCC2)c1 | n | n | n[12.7 µM] | n | n | n
Cc1ccccc1NC(=O)CNc1ccccc1C(=O)NCc1ccco1 | n | n | 39.8µM | n | n | n
CCOc1ccccc1C(=O)Oc1cc(C)[nH]c(=O)c1[N+](=O)[O-] | n | n | u | n | n | n
Nc1[nH]nc2c1NN(c1ccc(Cl)cc1Cl)N2 | n | n | u | 25µM | n | n
Cc1ccc(OCCCSc2nc(-c3ccc(C(C)(C)C)cc3)nc3cc(=O)[nH]n23)cc1C | x | x | n | 45µM | 25µM | u
COc1ccc(N2CCN(C(=O)C3CCCN(S(=O)(=O)c4ccc(C)cc4)C3)CC2)cc1 (stereo unspecified) | n | n | u | 40µM | n | u
COC(=O)CCCN1C(=O)c2cccc3cccc(c23)C1=O | n | n | n | 44.7µM | n | n
Brc1ccc(-c2nc3ncccn3c2Nc2ccc3c(c2)OCCO3)o1 | n | n | u | 50.1µM | u | n
COC(=O)N/N=C(\C)c1ccc(-n2ccnc2)cc1 | n | n | n | n | n | n
COc1cc([C@@H]2c3cc4c(cc3C(OC3OC5COC(C)OC5C(O)C3O)C3COC(=O)[C@@H]32)OCO4)cc(OC)c1O (stereo partly specified) | n | x | x | x | x | x
C=CCNc1nc2ccccc2nc1NS(=O)(=O)c1cccs1 | n | n | n[2.33 µM] | u | n | n
CCOC(=O)C1=C(C)N(CC(C)C)C(=O)/C1=C\c1cccs1 | n | n | x | 11.2µM | u | u
O=C(CSc1nc2c(oc3ccccc32)c(=O)n1-c1ccccc1)Nc1ccc(F)c(Cl)c1 | x | x | n | n | n | n
COc1ccc(Cl)cc1CN1CCOCC1 | n | n | n | n | n | n
O=C(Nc1ccccc1O)c1cc(S(=O)(=O)N2CCCC2)ccc1Cl | x | x | n | u | n | n
Cc1ccc(C)c(Nc2nnc(-c3ccc(C)c(S(=O)(=O)N4CCN(C)CC4)c3)c3ccccc23)c1 | x | x | 13µM | u | u | n
Clc1cccc(C2Nc3cccc4cccc(c34)N2)c1Cl | n | n | n[0.501 µM] | 40µM | 50µM | u
COc1ccc2c(C)c(C(=O)O)oc2c1 | n | n | n | n | n | n
Cn1c(SCC(=O)N/N=C/C=C/c2ccccc2[N+](=O)[O-])nc2ccccc21 | n | n | n | n | n | n
COc1ccc(-c2coc3c(C(=O)Nc4cccc(NS(C)(=O)=O)c4)cccc23)c(C)c1 | x | n | x | x | x | x
COc1ccc(CCNC(=O)CNCC2CCCCC2)cc1OC | n | n | n | 56µM | 25µM | u
O=C(CSc1nncc2ccccc12)Nc1ccc(C(=O)O)cc1 | 50µM | n | x | u | n | n
CC(=O)Nc1ccc(SCC(=O)c2cc(C)n(-c3ccccc3F)c2C)cc1 | u | 19µM | u | 45µM | u | n
